# Bioassay records: PubChem, several laboratories
# This is a sample that favours compounds with a hit; in the whole collection about 4.1% have one here.
# DAX1 inh-1 = inhibitors of human orphan nuclear receptor DAX1 (NR0B1) | P51843 | HEK293 Gal4-DAX1 luciferase reporter, luminescence | inhibition, % at 6.75 µM | 340,000 tested, 0.99% active | AID 504766;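 active means inhibition above the mean over all tested compounds plus 3 SD, cut at about 4.2% in these data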;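 further: inhibition shows as a rise in luminescence from relieved DAX1 repression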
# Target sequence (P51843 207-470 limits assumed): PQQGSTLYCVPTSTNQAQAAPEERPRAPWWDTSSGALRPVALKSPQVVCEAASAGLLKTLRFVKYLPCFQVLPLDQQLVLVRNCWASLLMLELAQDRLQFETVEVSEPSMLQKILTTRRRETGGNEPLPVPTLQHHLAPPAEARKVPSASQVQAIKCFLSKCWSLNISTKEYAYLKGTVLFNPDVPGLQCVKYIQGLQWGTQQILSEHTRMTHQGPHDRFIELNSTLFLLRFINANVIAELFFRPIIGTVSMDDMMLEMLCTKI
# hgDAF-12 ag = agonists of H. glycines DAF-12 nuclear receptor; HEK293 GAL4-hgDAF12 UAS-luciferase reporter, agonist luminescence; normalized to butyrate control; activation, % at 6.8 µM; 370,000 tested, 1.8% active;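 active means activation above a cutoff set at the mean of all screened compounds plus 3 SD, cut at about 10% in these data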
# PolyA inhibitor = inhibitors of polyadenylation in S. cerevisiae | activity score, % at 12 µM | S. cerevisiae SKY197-pL101 polyadenylation reporter, beta-gal luminescence; efflux-impaired pdr1/pdr3 knockout yeast; score 100 = 6 SD above DMSO | 300,000 tested, 0.02% active;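 active means lowest replicate activity score at least 50, where 100 means six control SD above control mean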;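 further: yeast exposed to compound for 9 h at 30 °C; higher score means more reporter readthrough which indicates perturbed polyadenylation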
# ssDAF-12 act = S. stercoralis DAF-12 activation, primary screen. HEK293 ssDAF-12/GRIP1 lit1-tk-luc reporter, luminescence; % of 3 µM dafachronic acid response. activation, % at 6.8 µM. 370,000 tested, 1% active. AID 652126;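 active means activation above the mean over all tested compounds plus 3 SD, cut at about 0.9% in these data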
# hcDAF12 agonist = activates DAF-12 receptor from parasite H. contortus; HEK293 hcDAF-12 lit1-tk-luc reporter, luminescence; 0% DMSO, 100% Δ7-dafachronic acid; activation, % at 6.8 µM; 370,000 tested, 1.4% active;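 active means activation above the mean of all tested compounds plus 3 SD, cut at about 5.5% in these data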
# DAX1 inh-2 = DAX1 (NR0B1) inhibition, primary screen | AID 652010 | 370,000 tested, 1.1% active | HEK293T StAR-luciferase reporter, SF-1/DAX-1 repression relief | inhibition, % at 6.8 µM;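 active means inhibition above the mean over all tested compounds plus 3 SD, cut at about 3.6% in these data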;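 further: higher inhibition means more luminescence from relief of DAX-1 repression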
# LXRb hcDAF ctr = LXR-beta agonism as hcDAF-12 counter-screen | activation, % at 6.8 µM | 3,400 tested, under 10 active | shares compounds with hcDAF12 agonist | HEK293 Gal4-LXR tk-luc reporter, luminescence, 24 h; normalized: DMSO 0%, positive control 100%;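 active means mean percent activation of the reporter above a cutoff set as the average over tested compounds plus their standard deviation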
# hcDAF12 ag = hcDAF-12 agonism, confirmation assay. shares compounds with hcDAF12 agonist. HEK293 hcDAF-12 lit1-tk-luc reporter, luminescence; % of Δ7-dafachronic acid response. activation, % at 6.8 µM. 3,400 tested, 61% active. AID 743032;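 active means mean activation across triplicate tests above the threshold derived from the earlier primary screen, cut at about 5.5% in these data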
# Hits are given with their value; - = inactive; . = not tested or not shown.
SMILES,DAX1 inh-1,hgDAF-12 ag,PolyA inhibitor,ssDAF-12 act,hcDAF12 agonist,DAX1 inh-2,LXRb hcDAF ctr,hcDAF12 ag
CCC(=O)Nc1cccc(-c2ccc(N3CCN(C)CC3)nn2)c1,-,.,-,.,.,.,.,.
O=C(/C(=C(\[O-])c1ccccc1)[n+]1ccc2ccccc2c1)c1ccc(Cl)cc1,-,-,-,-,9.8,-,-,-
CCOC(=O)C1=C(C)NC2=C(C(=O)CCC2)C1c1coc2ccccc2c1=O (centres undefined),-,-,-,-,6.8,-,-,-
CN(C)c1cccc(-c2ccnc(N3CCC(C(N)=O)CC3)n2)c1,.,-,.,-,-,.,.,.
O=C(Nc1ccccn1)c1ccc2ccccc2c1O,-,-,-,1.5,8.4,-,-,8.7
COc1ccccc1-c1nc(-c2ccccn2)no1,-,-,-,-,8.6,-,-,10
O=C(Cn1cc(SCc2cccc(Cl)c2)c2ccccc21)N1CCOCC1,-,-,-,-,7.8,-,-,-
O=S1(=O)c2ccc(N3CCSCC3)cc2Oc2ccccc2CN1Cc1cn(Cc2ccc(Cl)cc2)nn1,.,-,.,-,-,-,.,.
Cc1sc2c(c1C)C(=O)NC(c1ccccc1F)N2 (centres undefined),-,-,-,-,-,-,.,.
Cn1c(NC(=O)/C=C/c2ccccc2)cc(=O)n(C)c1=O,4.8,-,-,1.3,10.5,-,-,6.3
Brc1ccc(-c2nc(-c3ccccn3)no2)o1,-,-,-,-,8.0,-,-,11
Cc1ccc2[nH]cc(CCNC(=O)c3cccs3)c2c1,-,-,-,-,-,-,.,.
CCOC(=O)c1ccc(NC(=O)c2nn(CC)cc2Br)cc1,-,-,-,-,-,-,.,.
Cc1ccsc1C(=O)Nc1nccs1,-,-,-,-,-,-,.,.
Cc1cc(C(=O)CSc2nc3ccc(Cl)cc3[nH]2)c(C)n1Cc1ccco1,-,-,-,-,-,-,.,.
c1ccc2c(-c3nc4ncccc4o3)cccc2c1,-,-,-,-,8.3,-,-,5.6
CSc1ccccc1-c1nnc(-c2ccccc2)o1,-,13,-,2.2,12,4.4,-,12
Cc1ccccc1NC(=O)C(=O)Nc1ccccc1C,-,-,-,-,8.3,-,-,-
O=C(O)c1cccc(N/N=C/c2cccc3ccccc23)c1,-,13,-,-,7.5,-,-,11
Cc1ccc(-c2cc3c(N=O)c4ccccc4c-3n[nH]2)cc1,-,-,-,-,-,-,.,.
Cc1cccc(C(=O)NNC(=O)c2ccc(Cl)cc2)c1O,-,-,-,-,7.1,-,-,5.9
COc1ccc2nc(N3C(=O)CNC3=S)sc2c1,-,-,-,-,8.4,-,-,-
CCOC(=O)[C@@]12CCCC3=C1N(CCC3)C(=O)[C@H]2CC(=O)NCC12CC3CC(CC(C3)C1)C2,.,-,.,-,-,-,.,.
Cc1cc(-c2ccc(Cl)cc2)c(C#N)c(N)n1,-,-,-,-,6.7,-,-,-
COC(=O)CC[C@@H](/C=C/C(=O)OC(C)(C)C)Sc1ccc(C(C)(C)C)cc1,.,-,.,-,-,-,.,.
SMILES,DAX1 inh-1,hgDAF-12 ag,PolyA inhibitor,ssDAF-12 act,hcDAF12 agonist,DAX1 inh-2,LXRb hcDAF ctr,hcDAF12 ag
C/C(=N\NC(=S)Nc1ccc(F)cc1)c1ccc2c(c1)OCCO2,-,-,-,-,-,-,.,.
Cc1cc(C)c2c(N)c3cccc(C)c3nc2n1,-,-,-,1.7,10.1,-,-,31.3
O=C(OCc1nc2ccccc2s1)c1cccc(S(=O)(=O)N2CCOCC2)c1,-,-,-,-,7.7,-,-,9.2
O=C(N[C@H](Cc1ccccc1)C(=O)N1CCCN(Cc2ccccc2F)CC1)[C@H]1O[C@@H](n2ccc(=O)[nH]c2=O)[C@H](O)[C@@H]1O,.,-,.,-,-,-,.,.
CC12CCC(=O)N1C(C(=O)Nc1nc(-c3cc(F)ccc3F)cs1)CS2 (centres undefined),-,-,-,-,-,-,.,.
Cc1ccc(-c2cc(C(F)F)n3ncc(C(=O)N4CCCc5ccccc54)c3n2)cc1,-,-,-,-,6.6,-,-,-
CCCCCCCCN1C(=O)[C@@H](CC(=O)N2CCN(C(=O)c3ccco3)CC2)C[C@@]2(C(=O)OC)C1=C[C@H](C(C)C)O[C@@H]2C1CC1,.,-,.,-,-,-,.,.
